Screens deposited in PubChem by National Center for Advancing Translational Sciences (NCATS).
TDP1 inh – TDP1 (human) enzyme inhibition. Q9NUW8. recombinant TDP1, AlphaScreen DNA substrate cleavage. Potency, µM (series often up to 130 µM), for the others: top-dose activity change, negative = inhibition, actives largely listed as inhibitors. 0.28% of 350,000 active; further: potency means the concentration at half of the fitted maximal effect; nearly all actives have a fitted effect of over 40% in size
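AlphaScreen read-out: signal falls as enzyme removes the 3' tyrosine-FITC from a 5'-biotinylated DNA oligo (15 nM, 5 min, RT). Enzyme was E. coli-made recombinant Tdp1 at 1 nM, exposed to compound for 15 min beforehand; beads 10 ug/ml, 10 min.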
CtBP-E1A blk – inhibitors of CtBP/E1A interaction; AlphaScreen GST-E1A/His-CtBP binding, 1536-well; stronger effect = lower value; activity change, % (concentration not given with the values); 0.49% of 340,000 active; in the data active means activity change below about -65%; inconclusive means mostly about -30% to -63%
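Homogeneous bead-based format: GST-tagged E1A captured on glutathione donor beads, His-tagged CtBP on nickel acceptor beads; compounds precede bead addition by 2 h at 37 °C.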
Six1-Eya2 inh – blocks human Six1 binding to Eya2; Q15475+O00167; AlphaScreen GST-Six1/His-Eya2 binding, biochemical; stronger effect = lower value; activity change, % (no concentration beside the values); 0.56% of 360,000 active; AID 651725; in the data active means activity change below about -65%; inconclusive means mostly about -30% to -63%
Target sequence (O00167 whole entry, looked up): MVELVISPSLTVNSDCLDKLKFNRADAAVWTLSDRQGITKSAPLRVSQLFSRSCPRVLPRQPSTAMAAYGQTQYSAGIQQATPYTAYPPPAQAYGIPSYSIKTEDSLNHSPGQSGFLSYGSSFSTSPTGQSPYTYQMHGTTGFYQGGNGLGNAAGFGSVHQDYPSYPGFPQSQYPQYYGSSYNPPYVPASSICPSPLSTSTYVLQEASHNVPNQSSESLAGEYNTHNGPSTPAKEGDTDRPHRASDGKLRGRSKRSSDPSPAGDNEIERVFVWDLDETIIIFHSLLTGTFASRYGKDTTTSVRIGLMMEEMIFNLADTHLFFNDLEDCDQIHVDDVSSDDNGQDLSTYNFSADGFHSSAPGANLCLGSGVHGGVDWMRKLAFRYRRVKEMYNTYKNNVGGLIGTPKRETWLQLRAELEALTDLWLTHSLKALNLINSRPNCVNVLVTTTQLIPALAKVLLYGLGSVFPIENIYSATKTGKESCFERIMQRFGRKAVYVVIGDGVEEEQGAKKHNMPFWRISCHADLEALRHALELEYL
Target sequence (Q15475 whole entry, looked up): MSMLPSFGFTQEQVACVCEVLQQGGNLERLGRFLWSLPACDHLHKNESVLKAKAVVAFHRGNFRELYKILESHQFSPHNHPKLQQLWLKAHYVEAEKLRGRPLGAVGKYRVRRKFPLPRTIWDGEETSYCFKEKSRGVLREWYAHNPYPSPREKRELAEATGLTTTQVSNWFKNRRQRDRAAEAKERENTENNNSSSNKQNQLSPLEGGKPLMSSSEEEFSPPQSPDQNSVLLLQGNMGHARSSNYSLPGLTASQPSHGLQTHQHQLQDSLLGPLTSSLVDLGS
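GST-Six1 + His-Eya2 (5X stock: 250/500 nM); Tris pH 8.0, 300 mM NaCl, 0.05% BSA, 0.02% Tween 20; GSH donor/Ni acceptor beads; 1 h 37 °C dark; AlphaScreen readout.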
TDP1 cell noCPT – qHTS for Inhibitors of human tyrosyl-DNA phosphodiesterase 1 (TDP1): qHTS in cells in absence of CPT; DT40 Tdp1-/- hTDP1 cells, no CPT, ATP luminescence, 48 h; Potency, µM (highest dose often 46.2 µM), for the others: at the highest dose activity change, negative = growth inhibition, hits mostly inhibitors; 15% of 420,000 active; further: potency means the concentration at half of the fitted maximal effect; nearly all actives have a fitted effect of over 55% in size
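Chicken DT40 Tdp1-/- cells complemented with human TDP1, screened without camptothecin (DMSO vehicle only), 400 cells/well. Compounds pin-transferred, cells incubated at 37 °C for at least 48 hr. Growth read as ATP-dependent luminescence (CellTiter-Glo, 30 min at RT).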
DT40 TDP1 CPT – DT40-hTDP1 cell growth loss with CPT | Potency, µM (titrated, usually from 46.2 µM), inactives show at the top dose activity change, negative = growth inhibition, actives largely listed as inhibitors | 12% of 420,000 active | AID 686979 | chicken DT40 Tdp1-/-;hTDP1 cells + 20 nM CPT, ATP luminescence, 48 h; further: potency means the concentration at half of the fitted maximal effect; nearly all actives have a fitted effect of over 55% in size
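Cell growth measured by CellTiter-Glo luminescence after a minimum 48 h, 37 C compound exposure with 20 nM CPT in Tdp1-knockout DT40 cells stably expressing hTDP1, seeded 400/well; qHTS titration format.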
IL-1B inflam inh – inhibitors of inflammasome signaling (IL-1 beta secretion); AID 743279; activity change, % at 57.5 µM; THP-1 LPS/ATP IL-1B secretion, AlphaLISA, 16 h; stronger effect = lower value; 4.7% of 360,000 active; in the data active means activity change below about -50%; inconclusive means mostly about -30% to -49%
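Secreted IL-1B measured by AlphaLISA bead assay after 16 h compound exposure of THP-1 cells; compounds (final up to 57.5 uM) added 1 h before LPS (250 ng/mL) and ATP (1.25 mM) stimulation; lower signal means less secretion.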
The depositor's hits bear a star; ? = inconclusive; / = no result given; [ ] = dose if it differs, or a comment. A selection: hits, their analogues and other compounds. The true share with any hit is near 18%. Unless noted, the call rests on the fitted dose curve; in most records, active means well fitted curve in the direction sought with a large enough effect; inconclusive means small, poorly fitted or top-dose-only effect, or another doubt; inactive means no such curve, though single readings can be large; an effect the other way counts as inactive or inconclusive. On the % scale 0 is the no-effect control and ±100 the full control effect.

SMILES | TDP1 inh | CtBP-E1A blk | Six1-Eya2 inh | TDP1 cell noCPT | DT40 TDP1 CPT | IL-1B inflam inh
COc1ccc(NC(=O)N(C)C[C@H]2OCCCC[C@H](C)Oc3ccc(NC(=O)Nc4ccc5c(c4)OCO5)cc3C(=O)N([C@@H](C)CO)C[C@@H]2C)cc1 | / | -13 | -20 | ? | 21µM* | -30
O=C(CN1C(=O)/C(=C/c2ccccc2F)SC1=S)NC1C=CS(=O)(=O)C1 (stereo not drawn) | -9% | -1 | -5 | -13% | -3% | -50*
CCOc1ccc(CCNC(=O)COC(=O)/C=C/c2ccccc2OC)cc1OCC | -7% | -3 | -11 | ? | ? | -7
O=C(COC(=O)c1ccc(Br)cc1)NCCC1=CCCCC1 | -3% | 4 | 2 | 0% | 15% | 23
CC(C)C(=O)N=C1SC2CS(=O)(=O)CC2N1Cc1ccc(Cl)cc1 (stereo not drawn) | -2% | 8 | 8 | -17% | 22% | 34
C[C@@H]1CN([C@H](C)CO)C(=O)Cc2cc(NC(=O)Nc3ccccc3)ccc2O[C@@H]1CN(C)Cc1ccc2c(c1)OCO2 | 7% | ? | -18 | ? | ? | -64*
Nc1c(-c2nc(-c3ccccc3Cl)no2)nnn1-c1ccccc1C(F)(F)F | 8% | / | / | -8% | 2% | /
CN(C)CCCNc1oc(-c2ccc(Cl)cc2)nc1S(=O)(=O)c1ccccc1 | 5% | -8 | -6 | 16µM* | 15µM* | -8
Cc1nc(N)sc1C(=O)NN | 4% | -6 | -8 | -6% | 13% | /
COc1ccc(C2CCN(Cc3cccnc3)CC2O)cc1 (stereo not drawn) | 1% | -1 | -2 | -12% | -11% | 11
CCc1nc(N=C(N)N)nc2ccccc12 | 3% | / | / | / | / | /
COc1cc(CN2CCN(Cc3cn(C)c4ccccc34)CC2CCO)cc(OC)c1 (stereo not drawn) | / | -2 | -14 | ? | ? | ?
CCOC(=O)N1CCN(c2ccc(C(C)=O)cc2F)CC1 | 5% | 2 | 4 | -5% | -19% | -5
CC(C)Oc1cccc(C(=O)Nc2ccccc2N2CCOCC2)c1 | -5% | -1 | 8 | ? | -61% | -22
CCCCN(C)C(=O)c1sc(=O)n(Cc2ccc(Cl)c(Cl)c2)c1C | / | -2 | -6 | 21µM* | ? | 0
CC(C)NC(=O)/C(C#N)=C/c1cccc(NC(=O)c2ccccc2Cl)c1 | 3% | -8 | 8 | 15µM* | ? | -104*
Cc1ccc(S(=O)(=O)N2[C@@H](c3cccc(Cl)c3)C(C(=O)OC(C)(C)C)=CC[C@H]2c2cccc(Cl)c2)cc1 | / | 0 | 5 | 12µM* | 9.2µM* | 6
O=C(Nc1c(F)cc(F)cc1Br)C1CCCO1 (stereo not drawn) | -1% | 1 | 5 | 0% | -8% | -18
CC(C)C(NC(=O)c1c(F)cccc1F)C(=O)N1CCN(c2ccccc2F)CC1 (stereo not drawn) | / | -20 | 6 | -21% | -18% | 10
Cc1ccc(OCc2n[nH]c(=S)n2C2CCCCC2)cc1 | 7% | -3 | -6 | 18µM* | 29µM* | 37
COC(=O)c1ccc(NC(=O)CN2CCN(S(=O)(=O)c3cc(Cl)ccc3OC)CC2)cc1 | -1% | -5 | -12 | 16µM* | ? | 17
COc1ccc2cc(CCNC(=O)CCc3ccccc3)c(=O)[nH]c2c1 | 1% | / | -13 | ? | -30% | 35
COc1ccc(C2Nc3ccccc3C(=O)N2Cc2ccco2)cc1COc1ccc(NC(C)=O)cc1 (stereo not drawn) | 5% | -3 | -12 | 11µM* | ? | -7
CC(c1ccccc1)N1C(=O)/C(=C/c2ccncc2)SC1=S (stereo not drawn) | / | / | -4 | 23µM* | ? | -50*
CN(C)c1cc(-c2ccccc2)nc(N)n1 | 2% | 3 | -9 | ? | ? | 65
SMILES | TDP1 inh | CtBP-E1A blk | Six1-Eya2 inh | TDP1 cell noCPT | DT40 TDP1 CPT | IL-1B inflam inh
Cc1ccc2nc3n(c(=O)c2c1)-c1cc(Cl)ccc1C(=O)NC3Cc1ccccc1 (stereo not drawn) | 1% | / | / | / | / | /
Cc1ccc(N/N=C/c2c(C)c(C#N)c(=O)n(C)c2O)cc1C | -1% | -18 | 0 | ? | ? | 8
S=C1COC(c2ccccc2)N1c1ccccc1 (stereo not drawn) | 0% | 1 | 9 | 3% | -22% | 73
COc1ccc(NC(=O)CSc2n[nH]c(-c3ccccn3)n2)cc1 | / | -79* | -92* | 23µM* | 16µM* | 150
C[C@H](O)[C@@H]1C(=O)N2CCc3ccc(-c4ccccc4)cc3[C@@H]2C[C@@H]1N(C)C(=O)c1ccco1 | / | 7 | 10 | 15µM* | ? | 9
C=CCNC(=O)COC(=O)c1ccc(Cl)c(S(N)(=O)=O)c1 | 8% | 0 | 4 | 6% | 7% | -6
CCC(CC)c1nc(C#N)c(NCc2ccccc2)o1 | -5% | -14 | -6 | 21µM* | 23µM* | 1
CCOC(=O)c1cccnc1SCC(=O)NCc1ccccc1 | 2% | 2 | 3 | -11% | 1% | 12
CCc1nc2c(OCc3ccc(F)c(F)c3)cccn2c1N(C)C(=O)C(C)C | / | 2 | 1 | ? | 2% | 24
COc1ccc2cc(C3C(C#N)=C(N)OC(C)=C3C(C)=O)c(Cl)nc2c1 (stereo not drawn) | 5% | -8 | 5 | 21µM* | ? | -3
COc1ccc(CN2CCN(Cc3c[nH]c4ccccc34)CC2CCO)cc1C (stereo not drawn) | / | -20 | -7 | 9.2µM* | 6.5µM* | ?
CC[C@]12c3[nH]c4ccc(Cl)cc4c3CCN1C(=O)[C@@H](CC(=O)NCC13CC4CC(CC(C4)C1)C3)C[C@@H]2C(=O)N1CCN(C(=O)C2CC2)CC1 | 3%[56.1 µM] | -1 | -6 | 3.3µM* | 8.2µM* | 0
CC(=O)c1ccc(N2CCN(c3ccnc4cc(Cl)ccc34)CC2)cc1 | 10% | 2 | 20 | 3.7µM* | ? | -4
CN(Cc1ccccc1)c1ccc(-c2nc(-c3ccccn3)no2)cc1[N+](=O)[O-] | 9% | / | / | 18µM* | ? | /
O=C(Nc1ccccc1)c1nc[nH]c1C(=O)NCCCNC(=O)c1[nH]cnc1C(=O)Nc1ccccc1 | 0% | -2 | -9 | 15µM* | ? | 14
CCCNC(=O)c1nn2cc(Br)cnc2c1Cl | 0% | -11 | 0 | -8% | -2% | -1
CCC(C(=O)N1CCC(C(N)=O)CC1)n1nc(C)n2c(cc3occc32)c1=O (stereo not drawn) | 2% | 8 | -1 | 5% | -13% | 10
